Results as given in PubChem BioAssay (NCI).
About 83,000 compounds went through this panel and 20% of them were active in at least one assay; those are over-represented in the sample as a whole.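 Activity criterion: percent growth below 10, measured after cells in 96-well plates were exposed to a single compound concentration for 48 hours.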 Activity calls are given as the source filed them.

Columns and labels:
Experiment in all cases: NCI-60 one-dose screen, 48 h (100 = growth as untreated, 0 = no growth, -100 = all killed)
Settings in all cases: 10 µM unless noted
[1] = tested on: DU-145 prostate
[2] = tested on: K-562 leukemia
[3] = tested on: MALME-3M melanoma
[4] = tested on: MDA-MB-231 breast
[5] = tested on: SF-268 CNS
[6] = tested on: SF-295 CNS
[7] = tested on: SF-539 CNS
[8] = tested on: UACC-257 melanoma
[9] = tested on: M14 melanoma
[10] = tested on: RXF 393 renal

Measured: growth

O=C(O)c1ccc(CNS(=O)(=O)c2ccc3ccccc3c2)cc1
inactive: [1] 93.7% | [2] 94.5% | [3] 93.7% | [4] 105% | [5] 96.2% | [6] 105% | [7] 106% | [8] 99.1% | [9] 103%

O=C(O)C1CCN(S(=O)(=O)c2ccc(-c3ccccc3)cc2)CC1
inactive: [1] 114% | [2] 109% | [3] 127% | [4] 98.7% | [5] 108% | [6] 192% | [7] 109% | [8] 56.2% | [9] 109%

O=C(/C=C/c1ccc([N+](=O)[O-])cc1)c1ccc2c3c(cccc13)CC2
active: [6] -17.9% | [8] 3.27%
inactive: [1] 38.7% | [2] 44.8% | [3] 79.7% | [4] 81.4% | [5] 80.9% | [7] 33.1% | [9] 95.3%

O=C(CN1CCN(c2ccc(Cl)cc2)CC1)N1CCN(c2nnc(-c3ccccc3)c(-c3ccccc3)n2)CC1
active: [2] 4.43%
inactive: [1] 62.8% | [3] 76.5% | [4] 64.5% | [5] 58.5% | [6] 38.4% | [7] 50.5% | [9] 60.1%

CCOC(=O)N1CCC(N=C2CSc3nnc(-c4cc(C(F)(F)F)cc(C(F)(F)F)c4)n3N2)CC1
inactive: [1] 64.6% | [2] 28.3% | [3] 68.4% | [4] 34.4% | [5] 50.2% | [6] 33.4% | [7] 18.3% | [8] 48.6% | [9] 27.5%

CC(C)=CCNc1ncnc2c1ncn2C1OC(COP(=O)(O)O)C(O)C1O (centres undefined)
inactive: [2] 16.1% | [3] 68.5% | [5] 59.9% | [6] 25.6% | [7] 52% | [8] 94.1% | [9] 50.5%
active: [1] 4.87% | [4] 5.56%

O=C(c1ccc(N2CCOCC2)cc1[N+](=O)[O-])N1CCOCC1
active: [6] -38.9%
inactive: [1] 114% | [2] 159% | [3] 103% | [4] 134% | [5] 110% | [7] 107% | [8] 43.9% | [9] 107%

O=C(Nc1nn2c(-c3cc(C(F)(F)F)cc(C(F)(F)F)c3)nnc2s1)C1CCCC1
inactive: [1] 33.1% | [3] 10.4% | [5] 28.4% | [7] 12.8%
active: [2] 6.69% | [4] -32% | [6] 1.49% | [8] 4.69% | [9] 7.59%

Cc1nn(-c2nc3ccccc3s2)c(C)c1Oc1ccccc1O
inactive: [1] 68.2% | [2] 31.8% | [3] 76.9% | [4] 70.8% | [5] 60.5% | [6] 58.8% | [7] 60.9% | [8] 104% | [9] 63.7%

CC1Cc2ccccc2N1C(=O)c1ccc(C(=O)c2ccccc2)cc1 (centres undefined)
inactive: [1] 79.7% | [2] 85.6% | [3] 73% | [4] 91.3% | [5] 92.1% | [6] 84% | [7] 96.3% | [8] 30.1% | [9] 83.5%

NS(=O)(=O)c1ccc(-n2ncc3c(SCc4ccccc4)ncnc32)cc1
inactive: [1] 78.1% | [2] 74.8% | [3] 82.8% | [4] 91.4% | [5] 96.2% | [6] 64.7% | [7] 91.6% | [8] 56.6% | [9] 67%

COc1ccc(-n2cnc3cc(C(=O)N4CCCCC4)ccc32)cc1
inactive: [1] 111% | [2] 99.4% | [3] 97% | [4] 96.4% | [5] 105% | [6] 97.9% | [7] 98.1% | [8] 101% | [9] 101%

COC(=O)C1CCN(S(=O)(=O)c2ccc(-c3ccccc3)cc2)CC1
inactive: [1] 110% | [2] 103% | [3] 122% | [4] 115% | [5] 102% | [6] 195% | [7] 101% | [8] 62.7% | [9] 107%

COc1ccc(C(=O)/C=C/c2ccc(C)cc2)cc1OC
inactive: [1] 11.3% | [2] 21.1% | [3] 101% | [4] 90.7% | [5] 57.3% | [6] 101% | [7] 70.3% | [9] 99.2%

CCCCCCCCCCN1CCC(N2CCCCC2)CC1
inactive: [1] 54.3% | [5] 39.8%
active: [2] -75.6% | [3] -43.9% | [4] -36.3% | [6] 2.51% | [7] -80.4% | [8] -91.2% | [9] -79.4%

Cc1cc2ccccn2c1C(=O)c1ccc(C(=O)c2ccccc2)cc1
inactive: [1] 85.8% | [2] 94.3% | [3] 76.8% | [4] 91% | [5] 99.7% | [6] 83.2% | [7] 98.7% | [8] 43.4% | [9] 91.1%

Nc1ccc(Oc2c(F)c(F)c(Oc3ccc(N)cc3)c(F)c2F)cc1
inactive: [1] 107% | [2] 93.3% | [3] 87.1% | [4] 109% | [5] 97.9% | [6] 103% | [7] 111% | [9] 99.1%
active: [8] 9.12%

C=CCNC(=O)/C(=C/c1cccc([N+](=O)[O-])c1)NC(=O)c1ccccc1
active: [8] 7.53%
inactive: [1] 116% | [2] 108% | [3] 102% | [4] 116% | [5] 99% | [6] 103% | [7] 92.5% | [9] 88.8%

CCSc1ncc(Br)c(Sc2nc(N)nc3nc[nH]c23)n1
inactive: [1] 43.1% | [2] 26.6% | [3] 36.2% | [4] 40.9% | [5] 44.8% | [6] 38.6% | [7] 60.1% | [9] 31.7%

CCN(CC)CCOCC[C@H]1CC[C@H]2[C@@H]3[C@H](C)Cc4cc(OS(N)(=O)=O)ccc4[C@H]3CC[C@]12C
active: [1] -58.6% | [2] -63.8% | [3] -67.5% | [4] -67.3% | [5] -80.2% | [6] -65% | [7] -96.1% | [9] -97.1%

COc1ccc(N2CCN(CC(=O)N3CCN(c4nnc(-c5ccccc5)c(-c5ccccc5)n4)CC3)CC2)cc1
inactive: [1] 70.5% | [2] 18.7% | [3] 64.6% | [4] 72.1% | [5] 62.6% | [6] 39.6% | [7] 53.9% | [9] 64.4%

COc1ccc(C2=NN(C(N)=S)C(c3ccc4c(c3)OCO4)C2)cc1 (centres undefined)
inactive: [4] 48.7% | [10] 48.5% | [5] 21.5% | [7] 21.4% | [8] 38% | [9] 21.6%
active: [1] -3.99% | [2] 5.68% | [6] -9.16%

c1ccc(CN=C(NCc2ccccc2)NCc2ccccc2)cc1
active: [8] -13.2%
inactive: [1] 66.4% | [2] 35.7% | [4] 70.8% | [10] 91.7% | [5] 63.8% | [6] 30% | [7] 93.6% | [9] 52.9%

CN1CCN(CCCCCN=c2cc3c(=O)n(CCCCCN4CCN(C)CC4)c(=O)c4c(NCCCCCN5CCN(C)CC5)cc5c(O)n(CCCCCN6CCN(C)CC6)c(=O)c2c5c4-3)CC1
inactive: [10] 64.4% | [6] 36.4% | [7] 10.4% | [9] 81.8%
active: [1] 0.918% | [2] 8.94% | [4] -34% | [5] -2.31% | [8] -11.4%

O=C1N=C(N2CCOCC2)S/C1=C\c1cn(-c2ccccc2)nc1-c1ccccc1
inactive: [1] 69.9% | [2] 92.9% | [4] 52.7% | [10] 51.8% | [5] 74.8% | [6] 48.4% | [7] 28.4% | [8] 81.9% | [9] 83.5%

O=C1OC2(c3ccccc31)c1ccccc1-c1ccccc12
inactive: [1] 114% | [2] 36.5% | [4] 68.3% | [10] 96.8% | [5] 86.8% | [6] 75.4% | [7] 99.2% | [8] 88.7% | [9] 50.7%

CCOC(CNCc1cc(C)c2[nH]c3ccccc3c2c1C)OCC
inactive: [1] 109% | [2] 34.3% | [4] 63% | [10] 73.2% | [5] 86.2% | [6] 60.2% | [7] 83.7% | [8] 76% | [9] 64.9%

COC(=O)C1(NC(=O)CNC(=O)OCc2ccccc2)CCCC1
inactive: [1] 114% | [2] 98.7% | [4] 95.8% | [10] 105% | [5] 114% | [6] 117% | [7] 99.4% | [8] 106% | [9] 105%

CCOC(=O)c1cnc2c(C)cc(C)cc2c1NCCCN(C)C
inactive: [1] 35.4% | [3] 51% | [4] 35.7% | [5] 35.7% | [6] 29.9% | [7] 28.9% | [9] 34.2%
active: [2] 8.6%

C(=C1c2ccccc2-c2ccccc21)c1ccncc1
inactive: [1] 84.9% | [2] 11.4% | [4] 44.2% | [10] 72.3% | [5] 54.8% | [6] 35.6% | [7] 56.3% | [8] 74.5% | [9] 18.7%
